In PubChem BioAssay AID2129 (The Scripps Research Institute Molecular Screening Center, 2009):
The whole screen tested about 320,000 compounds, of which about 2,200 (0.69%) were called active.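 Rule for the calls: active = inhibition above the mean of all tested compounds plus 3 SD, cutoff set per campaign (cut at about 30% in these data); inactive = the rest.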 The list comes from a sample in which actives are over-represented; it also holds similar structures and randomly drawn compounds.

molecular target: Bcl-2-like protein 1 (Homo sapiens) (UniProt Q07817); test: Bcl-xL/Bim BH3 interaction blockers – biochemical, fluorescence polarization, HTS, primary screen (AID 2129); conditions: GST-Bcl-xL / FITC-Bim BH3 peptide fluorescence polarization; at 10.9 µM; active compounds read high;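 note: 0% = DMSO wells and 100% = unlabeled Bim-BH3 peptide competitor; inhibitors lower millipolarization by displacing the labeled peptide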
Sequence (Q07817 whole entry, looked up): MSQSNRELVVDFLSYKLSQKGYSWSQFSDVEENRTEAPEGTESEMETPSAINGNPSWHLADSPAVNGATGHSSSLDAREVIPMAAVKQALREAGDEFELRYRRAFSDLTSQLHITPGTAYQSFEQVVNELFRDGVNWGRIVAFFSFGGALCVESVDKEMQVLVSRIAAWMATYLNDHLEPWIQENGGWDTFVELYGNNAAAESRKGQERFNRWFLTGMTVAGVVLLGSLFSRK

inhibition, active:
Cc1ccc(C2Nc3cccc4cccc(c34)N2)cc1 31.7%
CCN1CC=C2C(C#N)=C(N)C(C#N)(C#N)[C@H](c3ccoc3)[C@H]2C1 148%
CN(C(=O)COC(=O)c1cc(-c2ccco2)nc2ccccc12)C1CCS(=O)(=O)C1 (stereo not drawn) 38.9%
COC(=O)c1sc(NC(=S)NC(=O)c2ccc(C)cc2)nc1C 90.6%
C=CCNc1nnc(SCC(=O)N2CCCCC2)c2ccccc12 108%
CCCN1C2=C(C(=O)CCC2)C(c2ccc(O)c(Br)c2)C2=C1CCCC2=O 37.8%
N#CC1=C(N)C(C#N)(C#N)[C@H](c2ccsc2)[C@H]2COCC=C12 37.8%
Cc1ccc(S(=O)(=O)C(C#N)c2nc3ccccc3nc2N2CCCC2)cc1C (stereo not drawn) 87.6%
COCCNc1nc2nonc2nc1N1CCCC1c1nccs1 (stereo not drawn) 31.5%
COc1ccc(C2C=C(c3ccc(Br)cc3)Nc3nc(NS(C)(=O)=O)nn32)cc1 (stereo not drawn) 164%
CC(NC(=O)CSc1nc2c(cc1C#N)CN(C)CC2)c1ccccc1 (stereo not drawn) 36.7%
CCOC(=O)C1=C(O)/C(=C/c2cc(C)n(-c3ccccc3)c2C)N=C1C 35.6%
COCCN1C=C2C(=O)C(C)(OC(=O)C3CCCC3)C(=O)C=C2C=C1c1ccsc1 (stereo not drawn) 34.2%
COc1ccc(Nc2ccc([N+](=O)[O-])cn2)cn1 47.6%
COCCNC(=O)Nc1ccc2nc(-c3ccco3)c(-c3ccco3)nc2c1 120%
CC(C)(C)OC(=O)NCCCC1=CC2=CC(=O)C(C)(OC(=O)c3ccco3)C(=O)C2=CO1 (stereo not drawn) 62.9%
Cc1cc2ccccc2n1CCC(=O)O 52.5%
C=C1c2c(Cl)ccc(O)c2C(O)=C2C(=O)[C@]3(O)C(O)=C(C(N)=O)C(=O)[C@@H](N(C)C)[C@@H]3[C@@H](O)C12 (stereo partly drawn) 31.6%
COc1cc([C@H](Cc2ccccc2)NC(C)=O)oc(=O)c1 48.2%

inhibition, inactive:
Cc1c(NC(=O)CSc2nnc(-c3cccnc3)n2N)c(=O)n(-c2ccccc2)n1C -1.43%
COc1ccc(Cc2nnc(SCC(=O)c3cccc([N+](=O)[O-])c3)n2C)cc1 3.55%
O=C(Nc1cc(S(=O)(=O)N2CCOCC2)ccc1OCC(F)(F)F)c1ccc(N2CCCC2=O)cc1 -2.38%
CCOc1cc(CNCCN(C)C)c(Cl)cc1OCC(=O)NCCc1ccccc1 -0.08%
CC1=C(C(=O)OCc2ccccc2)C(c2ccco2)n2ncnc2N1 (stereo not drawn) 1.01%
CN(C(=O)CSc1nnc(-c2ccc3c(c2)OCO3)o1)C1CCS(=O)(=O)C1 (stereo not drawn) 3.5%
Fc1c(F)c(C(F)(F)F)c(F)c(F)c1N1CCN(c2ccc3nnc(C(F)(F)F)n3n2)CC1 3.95%
CNc1nc(-c2ccccc2)cc(-c2ccccc2)n1 2.12%
O=C(COC(=O)c1cccc(Br)c1)Nc1cccc2c1C(=O)c1ccccc1C2=O 13.1%
CC1CCCCC1NC(=O)/C(C#N)=C/C=C/c1ccccc1[N+](=O)[O-] (stereo not drawn) 7.36%
Cc1ccc(C(=O)N2CCCC2)c(F)c1F 8.05%
Cc1cc2ccccc2n1CCNC(=O)COc1ccc2ccccc2c1 4.61%
CSc1ccc(CN(C)CC(=O)NCc2ccc(F)cc2)cc1 5.75%
CCOC(=O)c1oc2c(CN3CCN(CCO)CC3)c(O)c(CC)cc2c(=O)c1-c1nc2ccccc2s1 4.57%
CCCc1nc2scc(-c3ccc(C)cc3)c2c(=O)n1N 1.66%
O=[N+]([O-])c1ccc(N2CCNCC2)cc1NCc1cccnc1 -23.7%
Cc1sc(NC(=O)c2ccc3ncsc3c2)c(C(N)=O)c1C 4.75%
C=CCc1ccccc1OCC(=O)N/N=C/c1ccccc1OCC 0.68%
CC1CCN(C(=O)COC(=O)c2cc(=O)[nH]c3ccccc23)CC1 2.08%
Cn1c2c(c(=O)n(C)c1=O)C1c3ccccc3OCC1C(C)(C)O2 (stereo not drawn) 3.9%
CCN(CC)CCNC(=O)c1ccc(NC(=O)c2c(F)cccc2Cl)cc1 -0.4%
O=C(COc1cccc(Cl)c1)NCc1ccccc1 3.14%
Cc1ccc(NC(=O)CSc2nc(=O)n(CCN(C)C)c3c2CCCC3)c(C)c1 0.09%
Cc1c(Nc2cc(N3CCCC(C)C3)c3nonc3c2[N+](=O)[O-])c(=O)n(-c2ccccc2)n1C (stereo not drawn) -1.91%
COc1cc(CN(C)Cc2nc3cc(C(F)(F)F)ccc3c(=O)[nH]2)ccc1OC(F)F -2.06%
Cc1ccc(S(=O)(=O)N(C)C)cc1NC(=O)c1n[nH]c(=O)c2ccccc12 -2.28%
COCCNc1nnc(SCC(=O)NNC(=O)c2ccco2)s1 4.35%
CC1CCN(C(=S)NC(=O)c2ccccc2Br)CC1 1.04%
CCOc1ccc(N2CC(C(=O)NCCN3C(=O)S/C(=C\c4cccnc4)C3=O)CC2=O)cc1 (stereo not drawn) -5.5%
COc1ccc(-c2cc(C(=O)N(C)Cc3ccccc3)c3ccccc3n2)cc1 4.34%
CC(=O)Nc1ccc(NS(=O)(=O)c2cc(C)sc2C)cc1 1.44%
CC1CCN(C(=O)COC(=O)c2cc(S(=O)(=O)N3CCOCC3)ccc2Cl)CC1 -2.49%
CC(C)OC(=O)CN1C(=O)C(=O)c2ccccc21 10.2%
CCOCCCNc1nc(-c2ccccc2)nc2ccccc12 1.72%
COc1ccc(C(=O)NCC(c2ccco2)N2CCc3ccccc32)cc1OC (stereo not drawn) 3.87%
COc1ccc2c(c1)CCc1cn3ncc(C#N)c3nc1-2 5.65%
[O-][n+]1c2c(nn1-c1ccc(Cl)c(Cl)c1)-c1nonc1CC2 -0.16%
O=C(O)CC(c1ccccc1F)N1Cc2ccccc2C1=O (stereo not drawn) -0.17%
Cc1ccccc1N1C(=O)C2ON(c3ccccc3)C(c3ccncc3)C2C1=O (stereo not drawn) 4.04%
CCC1CCCCN1C(=O)CSc1nc2c(c(=O)n1C)SC(C)C2 (stereo not drawn) 2.98%
Cc1ccc(-n2c(C)cc(/C=C(\C#N)C(=O)NCC3CCCO3)c2C)cc1 (stereo not drawn) -0.52%
CC(=O)C[C@@H](O)CC(=O)[C@H]1OC(=O)CCCCCCc2ccccc21 0.52%
COc1ccc(NC(=O)c2sccc2SCC#N)cc1 8.42%
O=C(CSc1nc2ccccc2c(=O)n1-c1ccc(F)cc1)NC1CC1 6.71%
O=C1c2ccccc2C(=O)N1c1cccc2ccccc12 4.16%
CC1(OC(=O)CCc2ccccc2)C(=O)C=C2C=C(c3ccc(C#N)cc3)N(CCc3ccccn3)C=C2C1=O (stereo not drawn) 25.8%
Cc1cc(N2C(=O)C(O)=C(C(=O)c3ccc(C)o3)C2c2ccc(OCc3ccccc3)cc2)no1 (stereo not drawn) 11.2%
CS(=O)(=O)N(CC(=O)NCc1ccco1)c1ccc2c(c1)OCO2 5.67%
CC(C)(CSc1nncn1/N=C/c1ccco1)NS(=O)(=O)c1ccc(Cl)cc1 4.42%
CN(C)CCCCCN(C)Cc1cc2ccccc2o1 0.68%
COCCCNC(=S)N(Cc1ccccc1)Cc1ccc(F)cc1 3.88%
Cc1ccsc1CNn1cnnc1SCc1ccccc1F -10.8%
CN(C)S(=O)(=O)c1ccc(Cl)c(NC(=O)COC(=O)CC(NC(N)=O)c2ccc(Cl)cc2)c1 (stereo not drawn) -5.65%
O=C(C1CCN(S(=O)(=O)c2ccc(Br)s2)CC1)N1CCN(C2CCCCC2)CC1 3.57%
Cc1ccc(C(=O)CCC(=O)N(C)CC(=O)Nc2c(Cl)cccc2Cl)cc1 -0.97%
Cn1nccc1/C=N\NC(=O)c1ccc(Cl)cc1 7.38%
Cc1cc(-c2csc(N)n2)c(C)n1Cc1ccccc1 11.3%
CCCCCN(C(=O)NC(=O)Nc1ccccc1C)S(C)(=O)=O 2.62%
CN(C)NC(=O)C(NC(=O)c1ccc(N)cc1)C12CC3CC(CC(C3)C1)C2 (stereo not drawn) -0.78%
CCc1cccc(C)c1N1C(=O)CN(Cc2ccccc2)C1=S -7.16%
Cc1ccc(Cc2cnc(NC(=O)/C(C#N)=C/c3ccc(-c4cccc([N+](=O)[O-])c4)o3)s2)cc1 1.29%
Clc1cc(NC2CCCCC2)ncn1 6.31%
O=c1c2ccccc2nnn1CSc1nc2sc3c(c2c(=O)n1CC1CCCO1)CCC3 (stereo not drawn) -0.57%
CCCc1cc(=O)[nH]c(SCC(=O)c2c(N)n(CC(C)C)c(=O)n(C)c2=O)n1 -0.53%
CCN(CC)c1ccc(C(=O)Nn2c(C)nc3ccccc3c2=O)cc1 5.43%
Cc1cc(NC(=O)CSc2nc3c(cc2C#N)CCCCC3)no1 0.61%
O=C(O)c1ccc2c3c(cccc13)C(=O)N(OS(=O)(=O)c1ccccc1)C2=O -6.08%
Cc1cc(N2CCN(S(=O)(=O)c3ccc(C)c(C)c3)CC2)c2ccccc2n1 1.43%
CC(C)=CCCC(C)CN1CCC(n2nccc2NC(=O)c2ccccc2)CC1 (stereo not drawn) 3.8%
O=C(c1cccs1)n1nc(NCc2ccccc2)nc1NCc1ccccc1 -2.31%
Cc1ccc(NC(=S)NC(=O)c2ccc(-c3ccccc3)cc2)cc1 1.62%
O=C(O)c1cc(Cl)c(Cl)cc1C(=O)Nc1cccc2ncccc12 5.65%
CCCCOP(=O)(c1ccc(N(C)C)cc1)C(O)c1cc(OC)ccc1OC (stereo not drawn) 5.82%
Cc1c(CCO)c(=O)n(-c2ccccc2)n1S(=O)(=O)c1ccc(F)cc1 9.16%
